Assay outcomes (PubChem)
An excerpt weighted towards active compounds, which were near 3.5% of everything screened.
GPR151 ag – activates the human receptor GPR151. Q8TDV0. AID 1508602. PathHunter beta-arrestin GPR151 cells, luminescence. activation, % at 11.2 µM. 650,000 compounds, 1% hits; in the data active = activation above about 4.9%;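 note: 0% = median of compound wells and 100% = cells with positive control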
Target sequence (Q8TDV0 whole entry, looked up): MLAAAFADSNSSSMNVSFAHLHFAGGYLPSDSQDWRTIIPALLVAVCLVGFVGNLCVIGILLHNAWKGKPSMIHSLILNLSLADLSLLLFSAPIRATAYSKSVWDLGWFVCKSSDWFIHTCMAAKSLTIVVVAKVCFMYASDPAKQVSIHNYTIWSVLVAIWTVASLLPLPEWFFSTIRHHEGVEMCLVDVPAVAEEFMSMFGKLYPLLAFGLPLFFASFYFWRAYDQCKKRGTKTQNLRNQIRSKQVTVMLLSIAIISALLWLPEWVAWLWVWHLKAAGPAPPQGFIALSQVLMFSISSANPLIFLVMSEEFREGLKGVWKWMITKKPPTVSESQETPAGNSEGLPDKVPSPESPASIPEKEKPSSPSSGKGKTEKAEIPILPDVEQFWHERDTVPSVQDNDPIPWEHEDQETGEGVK
TEAD-YAP block – TEAD-YAP interaction inhibition. 640,000 compounds, 1.4% hits. HEK-TIYL cells, TEAD-Gal4/YAP UAS-luciferase luminescence. AID 1259422. inhibition, % at 9.12 µM; in the data active = inhibition above about 32%;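 note: 0% = median of test compound wells and 100% = reference inhibitor wells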
MITF inh – blocks human microphthalmia-associated transcription factor; 650,000 compounds, 0.91% hits; AlphaScreen MITF homodimerization, bead proximity signal; O75030; AID 1259374; inhibition, % at 2.6 µM; in the data active = inhibition above about 50%;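 note: 0% = vehicle wells with protein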
FBW7 activator – human FBW7 E3 ligase activation, primary screen. normalized activity (activation), % at 26.1 µM. AID 1259310. AlphaScreen FBW7–phospho-cyclin E peptide binding, activator screen. 650,000 compounds, 0.13% hits; in the data active = normalized activity above about 1.9%;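 note: purified mutant Fbw7 with reduced substrate affinity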
MITF inh conf – confirmation of human MITF inhibitors | shares compounds with MITF inh | AlphaScreen MITF homodimerization, biotin/His-MITF beads | inhibition, % at 2.6 µM | 4,700 compounds, 16% hits;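 active = inhibition above a cutoff derived from the DMSO control wells, cut at about 28% in these data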;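 note: 0% = MITF dimer wells with DMSO only; inhibitors lower the bead chemiluminescence by keeping MITF from dimerizing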
AS interf DR – counter-screen: compounds optically interfering with AlphaScreen | 480 compounds, 6% hits | IC50, µM | shares compounds with MITF inh | AlphaScreen optical interference counterscreen, cell-free | AID 1259373; call rule not given here
AlphaScreen intf2 – optically interferes with AlphaScreen signal. shares compounds with MITF inh. LysRS AlphaScreen counterscreen, signal interference, triplicate. inhibition, % at 2.6 µM. 4,700 compounds, 7.6% hits;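 active = inhibition above a cutoff derived from the DMSO control wells, cut at about 30% in these data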
The depositor's hits bear a star.

Screening COc1ccc(CN2CCC(C(=O)N3CCOCC3)CC2)c(OC)c1 returned GPR151 ag 0.7, TEAD-YAP block -7.7, MITF inh 56.1*, FBW7 activator -0.1, MITF inh conf 11.3 and AlphaScreen intf2 7.3.
Cc1nn(-c2ccccc2)c(C)c1CC(=O)N1CCc2nncn2CC1 was read as GPR151 ag 1.3, TEAD-YAP block 6.7, MITF inh 4.2 and FBW7 activator 0.1.
`CCOc1ccc(-c2cc(C(=O)N/N=C\c3ccc(OC)cc3)[nH]n2)cc1OC` gave GPR151 ag 0.3, TEAD-YAP block -14.7, MITF inh -1.7 and FBW7 activator -0.1.
For CC(C)C[C@@H]1NC(=O)[C@H]2CN(C(=O)NCc3ccccc3)CCN2C1=O the results were GPR151 ag -0.4, TEAD-YAP block 10.9, MITF inh 78.3*, FBW7 activator -0.3, MITF inh conf 72.3*, AS interf DR >6.48 and AlphaScreen intf2 -5.4.
For O=C(Nc1ccc2c(c1)C(=O)NCCO2)c1ccc(Cl)cc1 the results were GPR151 ag 0.3, TEAD-YAP block -77.0, MITF inh -15.8 and FBW7 activator -0.2.
Screening COc1ccc(Cl)cc1NC(=O)c1cccc(C)c1[N+](=O)[O-] returned GPR151 ag -0.4, TEAD-YAP block 0.8, MITF inh 5.3 and FBW7 activator 0.1.
`CC(=O)c1ccc(NC(=O)CNCC(c2ccccc2)N(C)C)cc1` (configuration not stated) gave GPR151 ag 1.3, TEAD-YAP block 11.6, MITF inh 65.8*, FBW7 activator -0.5, MITF inh conf -6.6 and AlphaScreen intf2 -0.1.
Screening COc1ccc2c(c1)C1NC(=S)N(c3cccc(C)c3)C(C)(O2)C1C(=O)Nc1ccc(C)cc1C (configuration not stated) returned GPR151 ag 0.6, TEAD-YAP block 6.0, MITF inh 56.6*, FBW7 activator -0.2, MITF inh conf 30.8*, AS interf DR >5.71 and AlphaScreen intf2 20.3.
Screening CCS(=O)(=O)NCC(c1cccs1)S(=O)(=O)c1ccc(C)cc1 (configuration not stated) returned GPR151 ag 3.1, TEAD-YAP block -2.4, MITF inh 85.4*, FBW7 activator 3.2*, MITF inh conf 82.5*, AS interf DR >6.6 and AlphaScreen intf2 4.4.
O=C1N/C(=C/c2ccccc2)C(=O)N1c1cccc(Cl)c1 was read as GPR151 ag 4.7, TEAD-YAP block -0.2, MITF inh 8.8 and FBW7 activator 0.0.
Screening COC(=O)C1=C(C)Nc2nnnn2C1c1cccc(O)c1 (configuration not stated) returned GPR151 ag 1.3, TEAD-YAP block -0.1, MITF inh -12.2 and FBW7 activator 0.0.
CCC1(C)Cc2c(sc3[nH]c(=S)[nH]c(=O)c23)CO1 (configuration not stated) was read as GPR151 ag 0.7, TEAD-YAP block 2.3, MITF inh 15.7 and FBW7 activator -0.1.
Screening O=C(NCCCN1CCCC1)c1ccccc1Cl returned GPR151 ag -0.2, TEAD-YAP block -2.5, MITF inh 55.4*, FBW7 activator -0.1, MITF inh conf -0.5 and AlphaScreen intf2 1.3.
Nc1ccc(-c2cnc3c(N4CCN(C(=O)c5ccco5)CC4)nccn23)cc1 was read as GPR151 ag -1.2, TEAD-YAP block -59.8, MITF inh -7.7 and FBW7 activator -0.3.
`O=C(c1cccc(Cl)c1)N1CCN(Cc2cccc(F)c2)CC1` gave GPR151 ag 0.4, TEAD-YAP block 3.2, MITF inh 67.0*, FBW7 activator 0.0, MITF inh conf -3.8 and AlphaScreen intf2 6.0.
CN(C)CCNC(=O)Nc1ccc(Cl)cc1C#N was read as GPR151 ag 0.2, TEAD-YAP block -8.5, MITF inh -5.5 and FBW7 activator 0.0.
Cc1cc(C)cc(C(=O)O/N=C(\N)c2ccccn2)c1 was read as GPR151 ag -1.5, TEAD-YAP block -44.1, MITF inh 15.2 and FBW7 activator 0.1.
`COc1cccc(-c2nc(C(N)=O)c3[nH]c(=O)n(-c4cccc(C)c4)c3n2)c1` gave GPR151 ag -0.8, TEAD-YAP block 7.1, MITF inh -4.2 and FBW7 activator 0.0.
CCCN1CCN(Cc2csc(Nc3ccc(C)cc3)n2)CC1 was read as GPR151 ag 0.2, TEAD-YAP block 8.2, MITF inh 61.5*, FBW7 activator -0.1, MITF inh conf 8.9 and AlphaScreen intf2 19.7.
For COCCn1c(SCC#N)nnc1-c1ccccc1 the results were GPR151 ag 0.9, TEAD-YAP block 5.5, MITF inh 65.3*, FBW7 activator 0.3, MITF inh conf 15.2 and AlphaScreen intf2 18.3.
`c1ccc(N2CCN(C3CCN(Cc4ccccn4)CC3)CC2)cc1` gave GPR151 ag 0.7, TEAD-YAP block -2.6, MITF inh 53.8*, FBW7 activator 0.1, MITF inh conf 4.3 and AlphaScreen intf2 6.7.
Screening O=C(NCC1CCCO1)c1ccc(N2CCCCCC2)c([N+](=O)[O-])c1 (configuration not stated) returned GPR151 ag 0.3, TEAD-YAP block -4.3, MITF inh 14.8 and FBW7 activator -0.1.
For COC(=O)c1ccc(/C=C2\SC(=S)N(NC(=O)Cc3ccccc3)C2=O)cc1 the results were GPR151 ag 0.6, TEAD-YAP block 10.2, MITF inh 6.6 and FBW7 activator 0.0.
CC(=O)c1ccc(OCCCCN2CCN(C)CC2)cc1 was read as GPR151 ag -0.1, TEAD-YAP block -8.2, MITF inh 52.0*, FBW7 activator 0.1, MITF inh conf 8.5 and AlphaScreen intf2 21.8.
N#CCSc1ccc2nnc(CCNS(=O)(=O)c3ccccc3)n2n1 was read as GPR151 ag 0.0, TEAD-YAP block 7.0, MITF inh 6.2 and FBW7 activator 0.0.
For Fc1ccccc1CN1CCN(Cc2ccccc2C(F)(F)F)CC1 the results were GPR151 ag 0.2, TEAD-YAP block 8.7, MITF inh 64.9*, FBW7 activator -0.1, MITF inh conf -13.8 and AlphaScreen intf2 -1.8.
CCCN1CCC(NCc2ccccc2C(F)(F)F)CC1 was read as GPR151 ag 0.0, TEAD-YAP block 8.7, MITF inh 54.7*, FBW7 activator 0.1, MITF inh conf -2.7 and AlphaScreen intf2 -2.1.
For COc1cc(CN2CCN(CC3CC4C=CC3C4)CC2)cc(OC)c1OC (configuration not stated) the results were GPR151 ag -0.4, TEAD-YAP block 10.7, MITF inh 56.0*, FBW7 activator 0.4, MITF inh conf -2.5 and AlphaScreen intf2 -0.3.
`Cc1ccc(CSc2nc3cc(C(=O)N4CCC(C(N)=O)CC4)ccc3c(=O)n2-c2ccccc2)cc1` gave GPR151 ag -1.0, TEAD-YAP block 16.0, MITF inh 5.5 and FBW7 activator 0.1.
